{"source": "PubChem BioAssay (NCI)", "note": "This is part of a sample that, as a whole, favours compounds with a hit. Of some 83,000 tested, about 20% had one in any assay.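 48-hour exposure, single concentration, 96-well plates; percent growth endpoint where 0 means no net growth. Active: below 10.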 Active and inactive are the calls of the source."}
{"tested_on": "SK-MEL-28 melanoma", "assay": "NCI-60 one-dose screen, 48 h (100 = growth as untreated, 0 = no growth, -100 = all killed)", "details": "10 µM unless noted"}
{"compound": "Cl[C@@H]1CCO[C@H](c2cc3ccccc3c3ccccc23)C1", "growth": "104% (inactive)"}
{"compound": "C[C@]12CC[C@@H]3c4ccc(O)c(N)c4CC[C@H]3[C@@H]1CC[C@@H]2O", "growth": "118% (inactive)"}
{"compound": "COc1ccc(/C=C/C(=O)c2ccc(-n3cc(CN4CCN(c5cc6c(cc5F)c(=O)c(C(=O)O)cn6C5CC5)CC4)nn3)cc2)cc1OC", "growth": "34.6% (inactive)"}
{"compound": "COc1ccc(-c2nn(-c3ccc(NC(=O)c4ccc(Cl)c(C(F)(F)F)c4)cc3)cc2-c2ccncc2)cc1Cl", "growth": "50.2% (inactive)"}
{"compound": "O=C(O)c1cc2ccccc2cc1Nc1ccccc1", "growth": "107% (inactive)"}
{"compound": "COc1ccc(Cn2cc3c(c2-c2cc(OC)c(OC)c(OC)c2)CCc2c(CO)noc2-3)cc1", "growth": "54% (inactive)"}
{"compound": "COc1cc(C(=O)N2CCN(C(=O)c3cc(OC)c(OCc4ccccc4)cc3N)CC2)c(N)cc1OCc1ccccc1", "growth": "123% (inactive)"}
{"compound": "Nc1ccc(S(=O)(=O)Nc2ccnn2-c2ccccc2)cc1", "growth": "119% (inactive)"}
{"compound": "COc1ccc(-c2nnc(SCC(=O)Nc3ccc(C(=O)/C=C/c4ccccc4)cc3)o2)cc1OC", "growth": "106% (inactive)"}
{"compound": "CCC(N)(C(=O)O)c1ccc(F)cc1", "note": "(stereo not given)", "growth": "112% (inactive)"}
{"compound": "COc1ccc(-c2c(C#N)cnc(N)c2-c2nc3cc(C)c(C)cc3[nH]2)cc1", "growth": "77% (inactive)"}
{"compound": "CC(C)(C)NCC(O)COc1c(Br)c(Br)c(Br)c2c1OC(C)(C)C2", "note": "(stereo not given)", "growth": "-83.7% (active)"}
{"compound": "O=C1/C(=C/c2cccc3cnccc23)Cc2cc(F)ccc21", "growth": "109% (inactive)"}
{"compound": "COC(OC)C1(c2ccccc2)NC(=O)NC1=O", "note": "(stereo not given)", "growth": "106% (inactive)"}
{"compound": "c1cncc(-c2nc3ccccc3[nH]2)c1", "growth": "87% (inactive)"}
